Screens from PubChem.
FECH inh: human FECH heme synthesis enzyme inhibition; P22830; purified FECH, Ni-mesoporphyrin absorbance 550 nm; calls only at 10 µM (by protocol); 3.3% of 20,000 active;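 active means enzyme reaction rate more than 3 SD below the solvent-only control wells on the same plate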;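 further: lower slope than DMSO wells means FECH inhibition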
Target sequence (P22830 whole entry, looked up): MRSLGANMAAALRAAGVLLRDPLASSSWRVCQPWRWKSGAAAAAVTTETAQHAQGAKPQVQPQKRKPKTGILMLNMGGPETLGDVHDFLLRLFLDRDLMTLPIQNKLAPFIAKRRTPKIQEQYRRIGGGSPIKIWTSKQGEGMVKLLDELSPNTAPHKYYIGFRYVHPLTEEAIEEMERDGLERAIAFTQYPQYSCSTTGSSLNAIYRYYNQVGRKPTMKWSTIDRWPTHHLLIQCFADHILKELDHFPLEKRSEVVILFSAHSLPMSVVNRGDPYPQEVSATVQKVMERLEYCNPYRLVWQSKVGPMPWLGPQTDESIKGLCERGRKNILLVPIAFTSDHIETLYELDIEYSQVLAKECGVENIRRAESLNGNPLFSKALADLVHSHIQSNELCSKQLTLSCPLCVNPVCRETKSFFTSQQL
An asterisk follows results filed as active; i = inactive; + = active, no number. Only a selection was taken, and hits are over-represented in it overall.

SMILES	FECH inh
CCCN(CCC)c1nc(Nc2ccc(C)cc2)c2cnn(-c3ccccc3)c2n1	i
CCN1C(SCC(=O)Nc2cc(C)cc(C)c2)=NS(=O)(=O)c2ccccc21	+
COc1cccc(CN(c2nc3nc(C)c(Cl)c(C)n3n2)S(=O)(=O)c2ccccc2)c1	i
CCn1c(C2CCNCC2)nn(Cc2noc(C3CCCO3)n2)c1=O (centres undefined)	i
Cc1nn(C)cc1C(C)NC(=O)CCC(=O)Nc1ccc(F)c(Cl)c1 (centres undefined)	i
CCCc1[nH]ncc1C(=O)N1CCCC(CCc2ccc(F)c(F)c2)C1 (centres undefined)	i
Cc1ccc(-c2nc3cccnc3n2CCNS(C)(=O)=O)cc1	i
Cc1n[nH]c(C)c1CCc1nncn1-c1cccc(C(F)(F)F)c1	i
CCNC(=O)[C@@H]1C[C@@H](N)CN1C(=O)CCc1cn2ccccc2n1	i
Cc1cc(C)cc(-n2c(CN3CCN(C(=O)Nc4cccc(Br)c4)CC3)nc3cccnc32)c1	i
C=CCn1cc(CN2CCCC(c3nc(-c4cccnc4)no3)C2)c(C)n1 (centres undefined)	i
Cc1cccc(CN2CCCN(CC(=O)Nc3cc(C)cc(C)c3)S2(=O)=O)c1	+
Cc1cc(Nc2ccccc2)nc(N2CCN(S(=O)(=O)c3ccccc3Cl)CC2)n1	i
CCOc1ccc(N(Cc2nc3nc(C)cc(C)n3n2)C(=O)c2ccccc2C)cc1	i
CCOc1ccc(NC(=O)CN2CCCN(Cc3cccc(F)c3)S2(=O)=O)cc1	i
CCc1ccc2c(c1)-c1ccccc1S(=O)(=O)N2CC(=O)N1CCN(CC)CC1	+
COCc1c(C(=O)N2CCCC(C(=O)c3ccccc3)C2)noc1C (centres undefined)	i
Cc1ccc(-c2ncc3c(=O)n(CCN(C)C)c(=O)n(C)c3n2)cc1	i
CSc1ccc(CNC(=O)CSc2cc(Oc3cc(C)cc(C)c3)ncn2)cc1	+
COc1ccc(CCNC(=O)C2CCCN2c2nnc(N3CCCCC3=O)s2)cc1OC (centres undefined)	i
Cc1nn(C)c(C)c1CN(C(=O)c1cc2ccccn2n1)C(C)C	i
O=C(NC1CCCCC1)c1nc[nH]c1C(=O)NC1CCCC1	i
COc1ccc(NCc2cc(=O)n3[nH]c(-c4ccc(C(C)(C)C)cc4)nc3n2)cc1	i
O=C(CCC(=O)N1CCc2cc(S(=O)(=O)NCc3cccs3)ccc21)N1CCOCC1	i
COc1ccc(OC)c(CNC(=O)CN2C(=O)c3cccnc3Sc3ccccc32)c1	+
SMILES	FECH inh
COc1ccc(Nc2nc(NCc3cccnc3)nc3c2cnn3-c2ccccc2)cc1	i
COc1ccc(Nc2nc(N3CCN(CCO)CC3)nc3c2cnn3-c2ccccc2)cc1	i
Cc1ccc(S(=O)(=O)Nc2nc3n(n2)C(c2ccccc2)C=C(c2ccc(Cl)cc2)N3)cc1 (centres undefined)	i
NS(=O)(=O)c1ccc(CCNC(=O)c2nc(-c3ccc(N4CCCCC4)cc3)no2)cc1	i
CCc1c(C)nc2ncnn2c1Sc1ccc(NC(=O)c2ccc(Br)cc2)cc1	+
COc1ccc(NC(=O)Cn2c(C(=O)OC(C)C)cc3ccsc32)cc1	i
Cc1ccc(C(C)CCN2CCC(Cc3nncn3-c3ccccc3)CC2)o1 (centres undefined)	i
COc1ccc(S(=O)(=O)N2CCN(Cc3nc4cccnc4n3-c3ccccc3)CC2)cc1OC	+
CCOc1ccc(-c2nc(SCC(=O)NCCCOC)n3[nH]c(=O)cc3n2)cc1	i
O=C1CN(CC(=O)N2CCC(c3cc(Cc4ccccc4)[nH]n3)CC2)C(=O)N1	i
Cc1cccc(N(Cc2nc3nc(C)cc(C)n3n2)C(=O)c2ccccc2)c1	i
CC[C@H]1CN(C(=O)c2cnc(N3CCN(C)CC3)nc2C)CC[C@@]1(C)O	i
CCc1nc2c(N3C[C@H]4C[C@H](O)[C@@H](O)C[C@H]4C3)ncnc2o1	i
COc1cc(C(=O)N(C)C(C)Cc2cc(C)ccn2)nc(OC)n1 (centres undefined)	i
Cc1ccc(N2C(=O)N(Cc3ccc(C(C)(C)C)cc3)c3ccccc3S2(=O)=O)cc1F	i
CNc1cc(C)nc(N2[C@@H]3CC[C@H]2CN(C)C(=O)C3)n1	i
Cc1ccc(Cl)cc1N1CCN(S(=O)(=O)c2ccc(C(=O)N(C)C)s2)CC1	i
Cc1cccc(C(C(=O)NCc2cnc(C)cn2)N(C)C)c1 (centres undefined)	i
COc1ccc(CNC(=O)CSc2cc(N3CCCCC3)ncn2)cc1	i
Cc1ccc(N(Cc2nc3nc(C)cc(C)n3n2)C(=O)C2CCCCC2)cc1	i
Cc1ccc(OCC(=O)Nc2cccc(OCc3cc(=O)n4cc(Cl)ccc4n3)c2)cc1C	i
CCc1cc(Sc2ccc(NC(=O)Nc3ccccc3F)cc2)n2ncnc2n1	i
CCC(NC(=O)CCC(=O)NC1CCCCCCC1)c1ccnn1C (centres undefined)	+
CCOC(=O)c1ccccc1NC(=O)CN1CCCN(Cc2cccc(C)c2)S1(=O)=O	i
O=C(CN1CCCN(Cc2cccc(Cl)c2)S1(=O)=O)Nc1ccccc1	i
SMILES	FECH inh
CC(C)(C)c1ccc(-c2nc3nc(CNc4ccccc4F)cc(=O)n3[nH]2)cc1	+
CCN1C(SCC(=O)Nc2cc(Cl)ccc2C)=NS(=O)(=O)c2ccccc21	i
Cc1ccc2nc(COc3cccc(NC(=O)CSc4ccccc4)c3)cc(=O)n2c1	i
Cc1ccc(NC(=O)c2nc3ccccc3n(C)c2=O)c(C)c1	i
CCc1cc(CN(C)C(=O)CN2C(=O)c3ccccc3C2=O)on1	+
CCOCc1nccc(-c2cc(C(=O)O)ccn2)n1	+
Cc1cccc(N(Cc2nc3nc(C)cc(C)n3n2)C(=O)CCc2ccccc2)c1	i
Cc1ccc(-c2cc(C(=O)N(C)C(C)Cc3ncccc3C)n[nH]2)o1 (centres undefined)	i
CCN(CCc1nc2ccc(F)cc2[nH]1)C(=O)c1c(C)noc1C	i
CCCN(CC#Cc1ccccc1)C(=O)c1c(Cl)cnn1CC	i
CCCc1cc(Sc2ccc(NC(=O)c3cccs3)cc2)n2ncnc2n1	i
O=C(CN1CCN(Cc2ccc(F)cc2Cl)S1(=O)=O)NCc1ccccc1	+
CCCn1cnc2nc(CSc3ccccc3NC(=O)c3ccccc3)cc(=O)n21	i
Cc1cc(C)c(Cn2cncn2)cc1CN1CCC2(CC1)CNC(=O)C2	i
Cc1ccc(C2=CC(c3c(F)cccc3Cl)n3nc(NC(=O)c4cccc(Cl)c4)nc3N2)cc1 (centres undefined)	i
Cc1cc(=O)n2[nH]c(NCc3ccc(C(=O)Nc4ccc(Br)cc4)cc3)nc2n1	i
O=C1CN(Cc2ccc(F)cc2)S(=O)(=O)c2ccccc2N1Cc1ccc(Cl)cc1	i
COc1cc(-c2nccn2Cc2ccccc2Cl)cc(OC)c1O	i
Cc1ccc(Cl)cc1NC(=O)CN1CCCN(Cc2ccccc2)S1(=O)=O	i
COc1ccc(CNc2nc3nc(CNc4ccc(C)cc4C)cc(=O)n3[nH]2)cc1	+
O=C(O)c1ccc(-c2ccn[nH]2)cc1Cl	i
CCc1ncc(C(=O)NCC(c2ccc(C)o2)N2CCOCC2)cn1 (centres undefined)	i
Cc1ccccc1C(=O)N1CCc2c(c(C(=O)NCc3ccccc3)nn2C)C1	i
Cc1ccc(Cl)cc1NCc1nc2nc3c(c(=O)n2[nH]1)CCC3	+
CCCc1nc2nc(CC)[nH]n2c(=O)c1N	i
Cc1cccc(-n2c(CN3CCN(S(=O)(=O)c4cccs4)CC3)nc3cccnc32)c1	i
CN(C)CCN(Cc1ccccc1)S(=O)(=O)NCc1ccccc1	i
